Experiments:
Settings in all cases: concentration: 1 μM, replicates: in singlicate; n = 1
[1] = tested on: TYK2(JH2domain-pseudokinase)
[2] = tested on: TYRO3
[3] = tested on: ULK1
[4] = tested on: ULK2
[5] = tested on: ULK3
[6] = tested on: T1, VEGFR2
T1 construct: gene KDR

[7] = tested on: T2, VPS34
T2 construct: gene PIK3C3

[8] = tested on: VRK2
[9] = tested on: WEE1
[10] = tested on: WEE2
[11] = tested on: WNK1
[12] = tested on: WNK2
[13] = tested on: WNK3
[14] = tested on: WNK4
[15] = tested on: T3, YANK1
T3 construct: gene STK32A

[16] = tested on: T4, YANK2
T4 construct: gene STK32B

[17] = tested on: T5, YANK3
T5 construct: gene STK32C

[18] = tested on: T6, YES
T6 construct: gene YES1

[19] = tested on: T7, YSK1
T7 construct: gene STK25

[20] = tested on: T8, YSK4
T8 construct: gene MAP3K19
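Also: KINOMEscan kinase panel screen.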

SMILES	%Inh [1] [%]	%Inh [2] [%]	%Inh [3] [%]	%Inh [4] [%]	%Inh [5] [%]	%Inh [6] [%]	%Inh [7] [%]	%Inh [8] [%]	%Inh [9] [%]	%Inh [10] [%]	%Inh [11] [%]	%Inh [12] [%]	%Inh [13] [%]	%Inh [14] [%]	%Inh [15] [%]	%Inh [16] [%]	%Inh [17] [%]	%Inh [18] [%]	%Inh [19] [%]	%Inh [20] [%]
Cl.Cl.NCC(NC(=O)c1cc(-c2ccccc2)c(-c2ccnc3[nH]ccc23)s1)c1ccccc1 (stereo not shown) [GSK1321561]	2	0	8	0	9	0	6	0	17	0	5	100	3	5	48	35	1	41	0	73
COc1cccc(-c2ccc3c(NC(=O)C4CC4)n[nH]c3n2)c1 [SB-710903]	64	0	0	0	9	0	0	66	14	15	45	57	66	87	0	2	0	13	0	92.3
CC(=O)N1CCN(c2ccc(Nc3nccc(-c4sc(C(C)C)nc4-c4cccc(NS(=O)(=O)c5cccc(Cl)c5)c4)n3)cn2)CC1 [GSK1660437]	0	40	37	4	62	26	0	0	0	0	2	11	0	0	3	77	0	92.4	0	9
Cc1ccc(S(=O)(=O)Nc2ccc(Nc3nccc(Nc4cccc5[nH]ncc45)n3)cc2)cc1 [GSK581271]	93.6	0	19	0	38	0	60	0	6	8	4	0	26	16	0	0	3	30	13	67
CCn1c(-c2nonc2N)nc2c(C#CC(C)(C)O)nc(OC[C@H](N)c3ccccc3)cc21 [GSK943949]	0	0	0	0	1	1	16	0	1	2	0	0	0	31	0	0	31	19	0	100
COc1cc(Nc2nccc(N3CCC(NC(=O)c4cc5ccccc5s4)C3)n2)cc(OC)c1OC (stereo not shown) [GSK1379760]	6	0	1	0	64	0	33	20	8	0	0	0	30	11	13	11	0	8	17	0
CCn1c(-c2nonc2N)nc2c(C#CC(C)(C)O)ncc(OCCCCN)c21.O=C(O)C(F)(F)F.O=C(O)C(F)(F)F [GSK507274]	29	2	54	32	12	0	34	0	10	14	19	0	21	3	31	0	24	16	0	99.4
Cn1cc(-c2[nH]c3cc(NC(=O)[C@H](N)C4CCCCC4)cc4c3c2C=NNC4=O)cn1	87	73	68	98.9	97.6	90.7	80	0	65	98.2	0	4	0	0	16	0	0	88	47	100
COCCOCCOc1cc2ncc3c4ccc(C#N)cc4[nH]c3c2cc1OC	41	8	79	99.4	65	0	0	9	3	15	0	0	0	0	0	0	0	13	0	93.7
CCS(=O)(=O)c1ccc(OC)c(Nc2nccc(-c3c(-c4cccc(NC(=O)c5c(F)cccc5F)c4)nn4ncccc34)n2)c1 [GSK326180]	26	0	12	0	25	16	0	0	17	5	17	35	18	14	0	56	24	90.1	0	33
COc1cccc(C(=O)Nc2cccc(Oc3ccc4nc(NC(=O)C5CC5)cn4n3)c2)c1	0	47	0	0	11	99.9	22	0	0	20	0	0	0	0	0	0	0	92.7	0	100
Cl.c1ccc(-c2ccc3c(Nc4ccc5[nH]ccc5c4)ccnc3c2)nc1 [GW440138]	27	0	0	0	6	98.3	0	40	8	6	0	13	35	55	0	0	0	40	0	51
O=C(Nc1n[nH]c2cc(-c3ccoc3)ccc12)C1CC1 [SB-738481]	7	0	0	1	10	32	0	0	0	0	0	0	0	7	0	0	0	3	0	89
Oc1cc(Nc2ccnc3cc(I)ccc23)ccc1F [GW552771]	25	54	9	0	29	31	0	36	0	0	1	4	34	35	10	22	31	26	0	79
O=C(Nc1cccc(-c2nn3ccccc3c2-c2ccnc(Nc3cccc(F)c3)n2)c1)c1c(F)ccc(F)c1Cl [GSK357952]	0	81	21	0	13	12	22	0	0	3	3	0	43	0	34	75	23	98.7	0	0
COc1cc2c(cc1OCCN1CCNCC1)ncc1c3ccc(C#N)cc3[nH]c21	15	0	91.9	99.8	47	49	0	15	0	0	12	41	7	9	5	0	0	0	1	87
COC(=O)Nc1nc2ccc(Oc3ccc(NC(=O)Nc4cc(C(F)(F)F)ccc4F)cc3)cc2n1C.Cl [GW692089]	18	0	0	0	0	43	0	56	2	0	0	0	46	28	0	19	0	0	0	36
Cc1cccc(Nc2nc(N[C@H]3CCNC3)ncc2C(N)=O)c1.Cl [GSK2197149]	97.7	0	30	11	42	0	13	22	0	8	0	0	0	0	19	0	18	41	52	90
CN1CCN(Cc2cccc(-c3ccc4c(Nc5ccc(Oc6ccccc6)cc5)ccnc4c3)c2)CC1 [GW578342]	5	12	0	0	2	16	0	26	0	0	0	15	31	49	3	0	0	88	12	0
COc1cc(Nc2nccc(-c3c(-c4cccc(NC(=O)c5c(F)cccc5F)c4)nn4ncccc34)n2)cc(OC)c1OC [GSK327238]	0	100	14	0	30	96.1	11	11	10	5	1	0	0	0	50	89	56	100	56	7

— article PMC5540273 (PLoS ONE, 2017)
